Reference: ChEMBL document CHEMBL4513146, “CO-ADD screening of Karazin Kharkiv National University (Ukraine) compounds”
Results with a measured potency or affinity are listed apart.

How the values were obtained:
Staphylococcus aureus = conditions: Concentration 32 ug.mL-1;; ASSAY_TEST Inhibition of Bacterial Growth; detection method Absorption (OD600); MEDIA CAMHB; plate type 384well; NBS; CORNING #3640; time 18 hr
Escherichia coli = conditions: Concentration 32 ug.mL-1;; ASSAY_TEST Inhibition of Bacterial Growth; detection method Absorption (OD600); MEDIA CAMHB; plate type 384well; NBS; CORNING #3640; time 18 hr

SMILES | Inhibition (Staphylococcus aureus) [%] | Inhibition (Escherichia coli) [%]
COc1ccc(NC(=O)Cn2nc3cc(C)nc(Nc4cc(C)cc(C)c4)n3c2=O)cc1 | 9.51 | -1.23
COc1ccccc1CNC(=O)Cn1nc2c(SCc3ccc(Cl)cc3)nccn2c1=O | 6.37 | -3.98
COC(=O)c1ccccc1NC(=O)Cn1nc2c(Oc3ccccc3)nccn2c1=O | 8.3 | -3.16
Cc1ccc(-c2cc3c4nnc(CCC(=O)NCc5ccc(F)c(Cl)c5)n4ccn3n2)cc1C | 9.12 | -0.93
COC(=O)c1ccccc1NC(=O)Cn1nc2c(Oc3ccc(C)cc3)nccn2c1=O | -0.21 | -6.37
Cc1cccc(C)c1NC(=O)CSc1nnc2c3cc(-c4ccc(F)cc4)nn3ccn12 | -13.2 | -12.65
O=C(Cn1nc2c3sc(N4CCCC4)nc3ncn2c1=O)Nc1ccc(C(F)(F)F)cc1 | 13.19 | -0.19
CCOc1ccccc1NC(=O)Cn1nc2c(Oc3ccccc3)nccn2c1=O | 5.93 | -3.4
COC(=O)c1cccc(NC(=O)Cn2nc3ccc(-c4ccc(C)c(C)c4)nn3c2=O)c1 | 2.69 | -10.93
COc1ccccc1Cn1c(=O)c2sccc2n2c(=O)n(Cc3c(F)cccc3Cl)nc12 | 3.95 | 0.18
COc1ccc(NC(=O)Cn2nc3c(N4CC(C)CC(C)C4)nccn3c2=O)c(OC)c1 (stereo unspecified) | 18.35 | 1.24
CCc1ccccc1Sc1nccn2c(=O)n(CC(=O)Nc3ccc(OC)cc3)nc12 | -2.16 | -10.01
COc1ccccc1-n1ccn2c(SCc3cccc(Cl)c3)nnc2c1=O | -2.16 | -0.92
Cc1cccc(Oc2nc3ccccc3n3c(=O)n(CC(=O)NCc4ccco4)nc23)c1C | 3.87 | -6.2
Cc1nnc2c(S(=O)(=O)N(Cc3ccc(F)cc3)c3ccc(Cl)cc3)cccn12 | 5.21 | -5.38
CCc1nnc2c(S(=O)(=O)N(Cc3cccc(Cl)c3)c3ccccc3)cccn12 | 4.22 | -6.56
O=c1c2nnc(SCc3ccc(Cl)cc3)n2ccn1-c1ccc(F)cc1 | 4.01 | 2.84

SMILES | Inhibition (Staphylococcus aureus) [%] | Inhibition (Escherichia coli) [%]
Cc1cccc(C)c1NC(=O)Cn1c(=O)c2nnc(C(C)C)n2c2ccccc21 | 9.36 | 1.82
COc1ccc(NC(=O)Cn2nc3c(N4CCCC4)nccn3c2=O)cc1Cl | 12.62 | -0.96
COc1ccccc1-n1ccn2c(SCC(=O)c3ccc(C)cc3C)nnc2c1=O | 6.26 | -10.12
Cc1cccc(Sc2nccn3c(=O)n(CC(=O)Nc4ccc(Br)cc4C)nc23)c1 | 8.48 | -5.33
COc1ccc(NC(=O)Cn2c(=O)c3nnc(C(C)C)n3c3ccccc32)cc1Cl | 10.36 | 0.69
CSc1cccc(NC(=O)Cn2c(=O)c3nnc(C)n3c3ccccc32)c1 | -2.91 | 2.47
O=C(Cn1nc2c(Sc3ccccc3)nccn2c1=O)Nc1ccc2c(c1)OCO2 | -26.09 | 0.44
Cc1cccc(Oc2nc3ccccc3n3c(=O)n(CC(=O)Nc4ccc5c(c4)OCCO5)nc23)c1C | 10.6 | -1.83
COc1ccc(N(Cc2cccc(C)c2)S(=O)(=O)c2ccc3nncn3c2)cc1 | -29.14 | -12.64
Cc1ccc(CNC(=O)Cn2nc3c(N4CCN(c5ccccc5C)CC4)nccn3c2=O)cc1 | 4.45 | -8.18
N#Cc1cccc(NC(=O)CSc2nnc3c4cc(-c5ccccc5)nn4ccn23)c1 | 2.79 | -3.47
Cc1ccc(-n2ccn3c(SCC(=O)c4c[nH]c5ccccc45)nnc3c2=O)cc1C | 8.58 | 3.16
Cc1ccc(-c2ccc3nn(Cc4cccc(Br)c4)c(=O)n3n2)cc1 | 2.3 | -6.95
CCc1cccc(NC(=O)Cn2nc3ccc(SC4CCCCC4)nn3c2=O)c1 | 13.65 | -0.36
O=C(CSc1nnc2c3cc(-c4ccc(F)cc4)nn3ccn12)NCc1ccccc1Cl | 1.62 | -6.39
CCc1nnc2c(=O)n(CC(=O)Nc3ccc(C#N)cc3)c3ccccc3n12 | 12.29 | -5.97
